This is an account of results in the supplement of paper PMC4022240.

± gives the standard deviation.

Common to all, as to experiment: peptide microarray binding signal (635 nm), min-max normalized on array (fraction of array maximum); higher = stronger binding
What all share (conditions): peptide region: H3 1-13

Experiment [1] concerns the target T1, HaloTag-ATRX ADD domain (163-292).
T1 chain: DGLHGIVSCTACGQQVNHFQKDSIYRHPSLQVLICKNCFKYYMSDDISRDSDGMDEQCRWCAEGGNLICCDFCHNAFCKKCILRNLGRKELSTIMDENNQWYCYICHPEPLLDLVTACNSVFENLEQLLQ
On the procedure:
(§1)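 Histone 13-mer peptides were synthesized as cellulose conjugates with a C-terminal 20-atom PEG linker and printed in triplicate on nitrocellulose. The sequence given is the unmodified backbone; PTMs (Kme1/2/3, Kac, Sph/Tph, Rme/Rme2a/Rme2s, Rcit) are listed in the label and the 'peptide modifications' condition. Slides were probed at 4 °C for 1 h with biotin-labelled (HQ)5-HaloTag reader fusions (ATRX-ADD, ING2-PHD) then streptavidin-Alexa647, or with rabbit histone antibodies then anti-rabbit Alexa647. The mean 635 nm signal of the triplicate spots was scaled 0-1 between the lowest and highest values on each array.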

Experiment [2] concerns the target HaloTag-ING2 PHD (mouse Ing2 200-280). Here is the method: as §1
Experiment [3] has as its target anti-H3K4me3 antibody ab8580. On the procedure: as §1
In experiment [4] the target is anti-H3K9me3 antibody ab8898. Here is the method: as §1
Where [5] appears, read: peptide modifications: H3K4me3 H3K9me3, binder concentration: 1:2,000 dilution.
Setting [6] is: peptide modifications: H3K4me3 H3K9me3, binder concentration: 1:10,000 dilution.
[7] abbreviates: peptide modifications: H3R2cit H3K9me1, binder concentration: 1:2,000 dilution.
The mark [8] stands for this setting: peptide modifications: H3R2cit H3K9me1, binder concentration: 1:10,000 dilution.
Setting [9] is: peptide modifications: H3R2cit H3K9ac, binder concentration: 1:2,000 dilution.
[10] abbreviates: peptide modifications: H3R2cit H3K9ac, binder concentration: 1:10,000 dilution.
Setting [11] is: peptide modifications: H3K4me3 H3K9ac, binder concentration: 1:2,000 dilution.
Setting [12] is: peptide modifications: H3K4me3 H3K9ac, binder concentration: 1:10,000 dilution.
Setting [13] is: peptide modifications: H3K4me3 H3K9me1, binder concentration: 1:2,000 dilution.
The mark [14] stands for this setting: peptide modifications: H3K4me3 H3K9me1, binder concentration: 1:10,000 dilution.
[15] abbreviates: peptide modifications: H3R2cit H3K4me1, binder concentration: 1:2,000 dilution.
Setting [16] is: peptide modifications: H3R2cit H3K4me1, binder concentration: 1:10,000 dilution.
The mark [17] stands for this setting: peptide modifications: H3K9ac, binder concentration: 1:2,000 dilution.
[18] abbreviates: peptide modifications: H3K9ac, binder concentration: 1:10,000 dilution.
[19] abbreviates: peptide modifications: H3K4me3 H3T6ph, binder concentration: 1:2,000 dilution.
The mark [20] stands for this setting: peptide modifications: H3K4me3 H3T6ph, binder concentration: 1:10,000 dilution.
Where [21] appears, read: peptide modifications: H3R2cit H3K4ac, binder concentration: 1:2,000 dilution.
Setting [22] is: peptide modifications: H3R2cit H3K4ac, binder concentration: 1:10,000 dilution.
[23] abbreviates: peptide modifications: H3K4me3 H3K9me2, binder concentration: 1:2,000 dilution.
The mark [24] stands for this setting: peptide modifications: H3K4me3 H3K9me2, binder concentration: 1:10,000 dilution.

Consider ARTKQTARKSTGG [H3 1-13 A R T Kme3 Q T A R Kme3 S T G G], for which the “peptide microarray binding signal” value in experiment [1] (peptide modifications: H3K4me3 H3K9me3, binder concentration: 50 nM) came to 0.0752 ± 0.0036; in experiment [1] (peptide modifications: H3K4me3 H3K9me3, binder concentration: 500 nM) it was 0.159 ± 0.022; in experiment [2] (peptide modifications: H3K4me3 H3K9me3, binder concentration: 10 nM), 0.582 ± 0.018; in experiment [2] (peptide modifications: H3K4me3 H3K9me3, binder concentration: 100 nM), 0.742 ± 0.14; in experiment [3] (setting [5]) it was 1 ± 0.19; in experiment [3] (setting [6]), 1 ± 0.19. The “peptide microarray binding signal” value in experiment [4] (setting [5]) was found to be 0.46 ± 0.11; in experiment [4] (setting [6]), 0.321 ± 0.037.
On to ARTKQTARKSTGG [H3 1-13 A Rcit T K Q T A R Kme S T G G], for which the “peptide microarray binding signal” value in experiment [1] (peptide modifications: H3R2cit H3K9me1, binder concentration: 50 nM) came out at 0.0233 ± 0.0034; in experiment [1] (peptide modifications: H3R2cit H3K9me1, binder concentration: 500 nM), 0.0804 ± 0.019; in experiment [2] (peptide modifications: H3R2cit H3K9me1, binder concentration: 10 nM) it was 0.0313 ± 0.0068; in experiment [2] (peptide modifications: H3R2cit H3K9me1, binder concentration: 100 nM), 0.0512 ± 0.0034; in experiment [3] (setting [7]), 0.00831 ± 0.0015; in experiment [3] (setting [8]), 0.0097 ± 0.00085. The “peptide microarray binding signal” value in experiment [4] (setting [7]) was found to be 0.0064 ± 0.00042; in experiment [4] (setting [8]) it was 0.00375 ± 0.00014.
Take ARTKQTARKSTGG [H3 1-13 A Rcit T K Q T A R Kac S T G G]: the “peptide microarray binding signal” value in experiment [1] (peptide modifications: H3R2cit H3K9ac, binder concentration: 50 nM) was 0.0152 ± 0.00082; in experiment [1] (peptide modifications: H3R2cit H3K9ac, binder concentration: 500 nM), 0.0454 ± 0.005; in experiment [2] (peptide modifications: H3R2cit H3K9ac, binder concentration: 10 nM), 0.0489 ± 0.0051; in experiment [2] (peptide modifications: H3R2cit H3K9ac, binder concentration: 100 nM), 0.0881 ± 0.024; in experiment [3] (setting [9]) it was 0.0231 ± 0.0037; in experiment [3] (setting [10]), 0.0127 ± 0.00061. Also, the “peptide microarray binding signal” value was 0.00818 ± 0.001 in experiment [4] (setting [9]) and 0.00502 ± 0.00055 in experiment [4] (setting [10]).
Turning to ARTKQTARKSTGG [H3 1-13 A R T Kme3 Q T A R Kac S T G G], the “peptide microarray binding signal” value in experiment [1] (peptide modifications: H3K4me3 H3K9ac, binder concentration: 50 nM) came out at 0.00768 ± 0.00092; in experiment [1] (peptide modifications: H3K4me3 H3K9ac, binder concentration: 500 nM) it was 0.00948 ± 0.00033; in experiment [2] (peptide modifications: H3K4me3 H3K9ac, binder concentration: 10 nM), 0.216 ± 0.039; in experiment [2] (peptide modifications: H3K4me3 H3K9ac, binder concentration: 100 nM) it was 0.199 ± 0.014; in experiment [3] (setting [11]), 0.289 ± 0.062; in experiment [3] (setting [12]), 0.621 ± 0.31. Also, the “peptide microarray binding signal” value was determined as 0.0528 ± 0.047 in experiment [4] (setting [11]) and 0.0162 ± 0.0043 in experiment [4] (setting [12]).
For ARTKQTARKSTGG [H3 1-13 A R T Kme3 Q T A R Kme S T G G], the “peptide microarray binding signal” value came to 0.0117 ± 0.0004 in experiment [1] (peptide modifications: H3K4me3 H3K9me1, binder concentration: 50 nM); 0.025 ± 0.0009 in experiment [1] (peptide modifications: H3K4me3 H3K9me1, binder concentration: 500 nM); 0.411 ± 0.074 in experiment [2] (peptide modifications: H3K4me3 H3K9me1, binder concentration: 10 nM); 0.338 ± 0.07 in experiment [2] (peptide modifications: H3K4me3 H3K9me1, binder concentration: 100 nM); 0.484 ± 0.13 in experiment [3] (setting [13]); 0.592 ± 0.25 in experiment [3] (setting [14]). Also, the “peptide microarray binding signal” value in experiment [4] (setting [13]) came out at 0.108 ± 0.018; in experiment [4] (setting [14]) it was 0.0413 ± 0.0047.
For the molecule ARTKQTARKSTGG [H3 1-13 A Rcit T Kme Q T A R K S T G G], the “peptide microarray binding signal” value in experiment [1] (peptide modifications: H3R2cit H3K4me1, binder concentration: 50 nM) is 0.00831 ± 0.00021; in experiment [1] (peptide modifications: H3R2cit H3K4me1, binder concentration: 500 nM), 0.0204 ± 0.0024; in experiment [2] (peptide modifications: H3R2cit H3K4me1, binder concentration: 10 nM), 0.0217 ± 0.0012; in experiment [2] (peptide modifications: H3R2cit H3K4me1, binder concentration: 100 nM), 0.148 ± 0.015; in experiment [3] (setting [15]) it was 0.0371 ± 0.0013; in experiment [3] (setting [16]) it was 0.02 ± 0.0022. In addition, the “peptide microarray binding signal” value in experiment [4] (setting [15]) amounted to 0.00468 ± 0.0004; in experiment [4] (setting [16]), 0.00202 ± 3.2e-05.
ARTKQTARKSTGG [H3 1-13 A R T K Q T A R Kac S T G G]: the “peptide microarray binding signal” value in experiment [1] (peptide modifications: H3K9ac, binder concentration: 50 nM) came out at 0.0143 ± 0.00037; in experiment [1] (peptide modifications: H3K9ac, binder concentration: 500 nM), 0.0461 ± 0.0053; in experiment [2] (peptide modifications: H3K9ac, binder concentration: 10 nM), 0.0431 ± 0.012; in experiment [2] (peptide modifications: H3K9ac, binder concentration: 100 nM), 0.0776 ± 0.0087; in experiment [3] (setting [17]), 0.00276 ± 0.00088; in experiment [3] (setting [18]) it was 0.00171 ± 7.1e-05. In addition, the “peptide microarray binding signal” value in experiment [4] (setting [17]) was 0.00554 ± 0.00013; in experiment [4] (setting [18]), 0.00185 ± 0.00011.
As to ARTKQTARKSTGG [H3 1-13 A R T Kme3 Q Tph A R K S T G G], the “peptide microarray binding signal” value in experiment [1] (peptide modifications: H3K4me3 H3T6ph, binder concentration: 50 nM) is 0.00724 ± 0.0003; in experiment [1] (peptide modifications: H3K4me3 H3T6ph, binder concentration: 500 nM), 0.0154 ± 0.0024; in experiment [2] (peptide modifications: H3K4me3 H3T6ph, binder concentration: 10 nM) it was 0.169 ± 0.048; in experiment [2] (peptide modifications: H3K4me3 H3T6ph, binder concentration: 100 nM) it was 0.484 ± 0.12; in experiment [3] (setting [19]), 0.323 ± 0.064; in experiment [3] (setting [20]) it was 0.404 ± 0.061. Also, the “peptide microarray binding signal” value is 0.0262 ± 0.0036 in experiment [4] (setting [19]) and 0.00865 ± 0.0019 in experiment [4] (setting [20]).
Consider ARTKQTARKSTGG [H3 1-13 A Rcit T Kac Q T A R K S T G G], for which the “peptide microarray binding signal” value in experiment [1] (peptide modifications: H3R2cit H3K4ac, binder concentration: 50 nM) was 0.0109 ± 0.00013; in experiment [1] (peptide modifications: H3R2cit H3K4ac, binder concentration: 500 nM), 0.045 ± 0.0051; in experiment [2] (peptide modifications: H3R2cit H3K4ac, binder concentration: 10 nM), 0.0563 ± 0.014; in experiment [2] (peptide modifications: H3R2cit H3K4ac, binder concentration: 100 nM), 0.125 ± 0.011; in experiment [3] (setting [21]), 0.00725 ± 0.0029; in experiment [3] (setting [22]), 0.00656 ± 0.0011. Further, the “peptide microarray binding signal” value worked out at 0.00782 ± 0.0003 in experiment [4] (setting [21]) and 0.0049 ± 0.00038 in experiment [4] (setting [22]).
As to ARTKQTARKSTGG [H3 1-13 A R T Kme3 Q T A R Kme2 S T G G], the “peptide microarray binding signal” value in experiment [1] (peptide modifications: H3K4me3 H3K9me2, binder concentration: 50 nM) was found to be 0.0174 ± 0.00053; in experiment [1] (peptide modifications: H3K4me3 H3K9me2, binder concentration: 500 nM), 0.0402 ± 0.003; in experiment [2] (peptide modifications: H3K4me3 H3K9me2, binder concentration: 10 nM), 0.735 ± 0.11; in experiment [2] (peptide modifications: H3K4me3 H3K9me2, binder concentration: 100 nM), 0.869 ± 0.12; in experiment [3] (setting [23]), 0.929 ± 0.063; in experiment [3] (setting [24]), 0.889 ± 0.23. Also, the “peptide microarray binding signal” value in experiment [4] (setting [23]) is 0.11 ± 0.025; in experiment [4] (setting [24]), 0.0347 ± 0.004.
